Measurements taken from PubChem BioAssay AID1159580 (chemical genetic matrix, 2015).
Screen size: about 5,500 compounds; about 2,000 (36%) were called active. Roughly 18% stayed inconclusive and do not appear here. No stated cut-off is given here; in the data, active means normalized growth mostly below about 0.91 (no sharp cut-off); inconclusive means no clear call, values can overlap the other calls; inactive means mostly above about 0.92. The list shows a part of the results.

Assay: chemical genetic growth profiling, strain panel (AID 1159580);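 further: tested at 20 µM; growth read once vehicle control cultures reached saturation at 30 °C; 1 = growth at the plate median or of vehicle wells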
Conditions: S. cerevisiae deletion strains, growth OD
[1] = locus YAL013W, strain DEP1, stronger effect = lower value
[2] = locus YBR229C, strain ROT2, stronger effect = lower value
[3] = locus YDL101C, strain DUN1, stronger effect = lower value
[4] = locus YDR150W, strain NUM1, stronger effect = lower value
[5] = locus YEL061C, strain CIN8, stronger effect = lower value
[6] = locus YGR078C, strain PAC10, stronger effect = lower value
[7] = locus YGR229C, strain SMI1, stronger effect = lower value
[8] = locus YHR030C, strain SLT2, stronger effect = lower value
[9] = locus YJR043C, strain POL32, stronger effect = lower value
[10] = locus YLR039C, strain RIC1, stronger effect = lower value
[11] = locus YLR262C, strain YPT6, stronger effect = lower value
[12] = locus YNL153C, strain GIM3, stronger effect = lower value
[13] = locus YPL055C, strain LGE1, stronger effect = lower value
[14] = locus YPL241C, strain CIN2, stronger effect = lower value

Measured: normalized growth

O=c1cc(CO)occ1O
inactive: [1] 1.02 | locus YBR021W, strain FUR4, stronger effect = lower value 1 | [2] 1 | locus YCL029C, strain bik1, stronger effect = lower value 1.02 | locus YDL035C, strain GPR1, stronger effect = lower value 1.03 | locus YDL074C, strain BRE1, stronger effect = lower value 1.03 | [3] 1 | locus YDL134C, strain PPH21, stronger effect = lower value 1.01 | locus YDL185W, strain tfp1, stronger effect = lower value 1.03 | locus YDL192W, strain arf1, stronger effect = lower value 1.02 | locus YDR101C, strain arx1, stronger effect = lower value 1.03 | [4] 1.01 | locus YDR162C, strain NBP2, stronger effect = lower value 1.04 | locus YDR318W, strain mcm21, stronger effect = lower value 1.02 | locus YDR388W, stronger effect = lower value 1.02 | locus YDR502C, strain sam2, stronger effect = lower value 1.03 | [5] 1 | locus YER110C, stronger effect = lower value 1.04 | locus YER155C, strain BEM2, stronger effect = lower value 1 | locus YER167W, strain BCK2, stronger effect = lower value 1.01 | locus YGL078C, strain dbp3, stronger effect = lower value 1.03 | locus YGL086W, strain mad1, stronger effect = lower value 1 | locus YGL248W, strain PDE1, stronger effect = lower value 1 | [6] 1.01 | locus YGR135W, strain pre9, stronger effect = lower value 1.05 | [7] 1.01 | locus YGR252W, strain gcn5, stronger effect = lower value 1.05 | [8] 1 | locus YHR079C, strain IRE1 (second series), stronger effect = lower value 1.03 | locus YHR094C, strain hxt1, stronger effect = lower value 1.02 | locus YHR129C, strain ARP1, stronger effect = lower value 1.01 | locus YHR200W, strain rpn10, stronger effect = lower value 1.03 | locus YIL066C, strain RNR3, stronger effect = lower value 1.01 | locus YIL073C, strain SPO22, stronger effect = lower value 1.15 | locus YIL125W, strain kgd1, stronger effect = lower value 1.02 | locus YIR030C, strain dcg1, stronger effect = lower value 1.02 | locus YJL095W, strain BCK1, stronger effect = lower value 1.02 | locus YJL134W, strain LCB3, stronger effect = lower value 1.01 | locus YJL168C, strain set2, stronger effect = lower value 1.04 | locus YJL187C, strain SWE1 (second series), stronger effect = lower value 1.01 | [9] 1.02 | locus YKL009W, strain mrt4, stronger effect = lower value 1.03 | locus YKL068W, stronger effect = lower value 1.01 | locus YKL085W, strain MDH1 (second series), stronger effect = lower value 1.01 | locus YKL085W, strain MDH1, stronger effect = lower value 1.01 | locus YKR001C, strain vps1, stronger effect = lower value 1.03 | [10] 1.04 | locus YLR058C, strain SHM2, stronger effect = lower value 1 | locus YLR102C, strain apc9, stronger effect = lower value 1.02 | [11] 1.08 | locus YLR268W, strain sec22, stronger effect = lower value 1.02 | locus YLR330W, strain CHS5, stronger effect = lower value 1 | locus YLR342W, strain FKS1 (second series), stronger effect = lower value 1.04 | locus YLR371W, strain rom2, stronger effect = lower value 1.04 | locus YLR418C, strain cdc73, stronger effect = lower value 1.06 | locus YML016C, strain PPZ1, stronger effect = lower value 1 | locus YML032C, strain rad52, stronger effect = lower value 1.04 | locus YML124C, strain tub3, stronger effect = lower value 1.02 | locus YMR078C, strain ctf18, stronger effect = lower value 1.03 | locus YMR223W, strain ubp8, stronger effect = lower value 1.06 | locus YMR307W, strain GAS1, stronger effect = lower value 1.07 | locus YNL067W, strain RPL9B, stronger effect = lower value 1.03 | [12] 1.01 | locus YNL233W, strain BNI4, stronger effect = lower value 1.01 | locus YNL250W, strain rad50, stronger effect = lower value 1.05 | locus YNL271C, strain bni1, stronger effect = lower value 1.02 | locus YNL298W, strain CLA4, stronger effect = lower value 1.04 | locus YNL307C, strain MCK1, stronger effect = lower value 1.03 | locus YNR052C, strain pop2, stronger effect = lower value 1.01 | locus YOL012C, strain htz1 1.34 | locus YOL147C, strain pex11, stronger effect = lower value 1.03 | locus YOR061W, strain CKA2, stronger effect = lower value 1.01 | locus YOR069W, strain VPS5, stronger effect = lower value 1 | locus YOR136W, strain idh2, stronger effect = lower value 1.02 | locus YOR144C, strain elg1, stronger effect = lower value 1.03 | locus YOR184W, strain ser1, stronger effect = lower value 1.04 | locus YOR316C, strain cot1, stronger effect = lower value 1.01 | [13] 1.02 | [14] 1.01 | locus YPR119W, strain clb2, stronger effect = lower value 1.03 | locus YPR141C, strain kar3, stronger effect = lower value 1.01 | locus YPR163C, strain tif3, stronger effect = lower value 1.04 | locus YPR167C, strain met16, stronger effect = lower value 1.02 | strain wtn01, stronger effect = lower value 1.01

CCOC(=O)NC(=O)c1cn(Cc2cccs2)c(=O)[nH]c1=O
inactive: [1] 0.999 | [2] 1.02 | [3] 1 | [4] 1.02 | [5] 0.996 | [6] 0.993 | [7] 0.998 | [8] 1 | locus YHR087W, strain rtc3, stronger effect = lower value 1.01 | locus YJL187C, strain SWE1, stronger effect = lower value 1.01 | [9] 0.988 | locus YJR075W, strain HOC1, stronger effect = lower value 1.01 | [10] 1.01 | locus YLR058C, strain SHM2 (second series), stronger effect = lower value 1.01 | locus YLR085C, strain ARP6, stronger effect = lower value 1.03 | [11] 0.999 | locus YML094W, strain GIM5, stronger effect = lower value 1.01 | locus YMR219W, strain ESC1, stronger effect = lower value 1.01 | locus YMR263W, strain SAP30, stronger effect = lower value 1.01 | locus YNL128W, strain TEP1, stronger effect = lower value 0.984 | [12] 0.983 | locus YNL298W, strain CLA4 (second series), stronger effect = lower value 1.02 | locus YNL322C, strain KRE1, stronger effect = lower value 1 | locus YNR030W, strain Alg12, stronger effect = lower value 1.01 | locus YOL006C, strain TOP1, stronger effect = lower value 0.997 | [13] 1.06 | [14] 1.02 | locus YPR135W, strain CTF4, stronger effect = lower value 0.96
